The results in this text go back to the supplement of paper PMC13380429.

The first assay concerns Vero E6 infected with SARS-CoV-2. Nature of the assay: morphology score (similarity to uninfected cells); higher = more like uninfected cells. The conditions noted are these: 24 h.
Regarding `CCN1C[C@H](C)n2c(c(O)c3c(=O)n(Cc4ccc(F)c(Cl)c4)nc(C(=O)NC)c32)C1=O` (10 µM), the morphology score worked out at 0.0188.
Still for that read-out and setting: the value for `COc1ccc(C2CNC(=O)NC2)cc1O[C@H]1C[C@@H]2CC[C@H]1C2` [atizoram] (10 µM) was 0.369; that for `NC(=O)c1ncn([C@@H]2O[C@H](CO)[C@@H](O)[C@H]2O)n1` [ribavirin] (10 µM) was 0.0157.
The molecule `Cc1cc(Nc2nc(N[C@@H](C)c3ncc(F)cn3)ncc2Cl)[nH]n1` (10 µM) returned a morphology score of 0.046.
On the same count and under the same terms, the value for `COc1ccccc1N1CCN(CCCNc2cc(=O)n(C)c(=O)n2C)CC1` [urapidil] (10 µM) was 0.088; that for `O=P1(N(CCCl)CCCl)NCCCO1` (stereo not given) [cyclophosphamide] (10 µM) was 0.0658; that for `CC1(C)CCC(C)(C)c2cc(C3(c4ccc5cc(C(=O)O)ccc5c4)SCCS3)ccc21` (10 µM) was 0.132.
On the same count and under the same terms, the value for `CS(=O)(=O)N(Cc1ccco1)C[C@@H](O)Cn1c2ccccc2c2ccccc21` (10 µM) was 0.000274; that for `CCc1cccc(CC)c1NC(=O)c1nn(C)c2c1CCc1cnc(Nc3ccc(C(=O)NC4CCN(C)CC4)cc3OC(F)(F)F)nc1-2` (10 µM) was -0.0668; that for `COCCOC(=O)C1=C(C)NC(C)=C(C(=O)OC/C=C/c2ccccc2)C1c1cccc([N+](=O)[O-])c1` (stereo not given) [cilnidipine] (10 µM) was 0.171.
On the same count and under the same terms, the value for `CC(C)(C=O)Cc1cc(C(C)(C)C)c(O)c(C(C)(C)C)c1` (10 µM) was 0.0771.
On to `Oc1ccc2ccccc2c1Cc1c(O)ccc2ccccc12` (10 µM), for which the morphology score is 0.0699.
The molecule `COc1cc(C2Oc3cc([C@H]4Oc5cc(O)cc(O)c5C(=O)[C@@H]4O)ccc3OC2CO)ccc1O` (stereo not given in full) [silibinin] (10 µM) had a morphology score of 0.0273.
On the same count and under the same terms, the same measure for `CCCOc1ccc(Br)cc1-c1cc(-c2ccc(Cl)cc2)[nH]c1-c1ccncc1` (10 µM): 0.113; for `COC(=O)[C@@H](N)CS` [mecysteine] (10 µM): -0.052.
The same measure, in the same setting: the same measure for `c1cncc(CN2CCC(n3ncc4c(N5CCOCC5)nc(-c5ccc6[nH]ccc6c5)nc43)CC2)c1` (0.833333 µM): 0.491; for `CCCN1CCN(c2ccc(C(=O)NC3(C(=O)NCC#N)CCCCC3)cc2)CC1` [balicatib] (10 µM): 0.59; for `CC(=O)N[C@@H](CCC(N)=O)C(=O)O` [aceglutamide] (10 µM): -0.137.
The same measure, in the same setting: the same measure for `Nc1ncnc2c1ncn2[C@@H]1O[C@H](CO)[C@@H](O)[C@H]1O` [adenosine] (10 µM): 0.0109; for `Cc1ccc(NC(=O)c2ccc(CN3CCN(C)CC3)cc2)cc1Nc1nc(-c2cccnc2)cs1` [masitinib] (10 µM): 0.757; for `Cc1ccccc1C(C(=O)NC1CCCCC1)N(C(=O)Cn1ccnc1C)c1cccc(F)c1` (stereo not given) (10 µM): 0.177.
As for `N#Cc1ccc(-c2ccc(S(=O)(=O)Nc3cccc(N)n3)cc2)cc1` (10 µM), the morphology score is -0.0328.
Still for that read-out and setting: the same measure for `C=CCN1CCCC1CNC(=O)c1cc2nn[nH]c2cc1OC` (stereo not given) [alizapride] (10 µM): -0.124; for `CCC1(C2=NCCN2)Cc2ccccc2O1` (stereo not given) [efaroxan] (10 µM): 0.165; for `C[C@@H](O)[C@H]1C(=O)N2C(C(=O)O)=C(S[C@@H]3CN[C@H](C(=O)N(C)C)C3)[C@H](C)[C@H]12` [meropenem] (10 µM): 0.0366.
Same read-out and setting: the value for `Cn1c(=O)n(-c2ccc(C(C)(C)C#N)cc2)c2c3cc(-c4cnc5ccccc5c4)ccc3ncc21` (10 µM) was 0.0712.
Same read-out and setting: the value for `CCCOc1ccc2c(c1)CC[C@@H]1[C@@H]2CC[C@]2(C)[C@@H](OC)CC[C@@H]12` [promestriene] (10 µM) was 0.169; that for `O=C1c2ccccc2C(=O)C1c1ccccc1` [phenindione] (10 µM) was -0.000221; that for `Nc1nc(CC(=O)Nc2ccc(CCNC[C@H](O)c3ccccc3)cc2)cs1` [mirabegron] (10 µM) was -0.0704.
For the molecule `CC1(C)O[C@@H]2C[C@H]3[C@@H]4CCC5=CC(=O)C=C[C@]5(C)[C@@]4(F)[C@@H](O)C[C@]3(C)[C@]2(C(=O)CO)O1` (10 µM), the morphology score came out at 0.0142.

The test system is the same in another assay. Nature of the assay: SARS-CoV-2 infection rate relative to infected DMSO; higher = more infection, active = 60 or less. The conditions noted are these: 24 h.
For the molecule `O=C(Nc1ccc(-c2ccncc2)cc1)N[C@H](CO)c1ccccc1` (0.833333 µM), the SARS-CoV-2 infection rate was 94% (inactive).
Still for that read-out and setting: the value for `CC[C@H](c1ccc(O)cc1)[C@@H](CC)c1ccc(O)cc1` [hexestrol] (10 µM) was 102% (inactive); that for `Nc1cc(-c2ccncc2)c[nH]c1=O` [amrinone] (10 µM) was 112% (inactive).
The same measure, in the same setting: the same measure for `CCOC(=O)n1ccn(C)c1=S` [carbimazole] (10 µM): 99% (inactive); for `C[C@H]1C[C@H]2[C@@H]3CCC4=CC(=O)C=C[C@]4(C)[C@@]3(F)[C@@H](O)C[C@]2(C)[C@@]1(O)C(=O)CO` [betamethasone] (10 µM): 111% (inactive).
Still for that read-out and setting: the same measure for `CCC(C)CCCC(=O)N[C@@H](CCN)C(=O)N[C@H](C(=O)N[C@@H](CCN)C(=O)N[C@H]1CCNC(=O)[C@H]([C@@H](C)O)NC(=O)[C@H](CCN)NC(=O)[C@H](CCN)NC(=O)[C@H](CC(C)C)NC(=O)[C@@H](CC(C)C)NC(=O)[C@H](CCN)NC1=O)[C@@H](C)O` (stereo not given in full) [colistin] (10 µM): 96.2% (inactive); for `C[C@H](NCc1ccc(OCc2ccccc2F)cc1)C(N)=O` [priralfinamide] (10 µM): 114% (inactive); for `CCCCC[C@H](O)/C=C/[C@H]1[C@H](O)CC(=O)[C@@H]1CCCCCCC(=O)O` [alprostadil] (10 µM): 90.5% (inactive).
As to `CCCOC(=O)c1ccc(O)cc1` [propyl 4-hydroxybenzoate] (10 µM), the SARS-CoV-2 infection rate was 111% (inactive).
With `CC(=O)[C@H]1CC[C@H]2[C@@H]3CC[C@H]4C[C@H](O)CC[C@]4(C)[C@H]3CC[C@]12C` [allopregnanolone] (10 µM), the SARS-CoV-2 infection rate is 103% (inactive).
On the same count and under the same terms, the same measure for `CCN1C[C@H](C)n2c(c(O)c3c(=O)n(Cc4ccc(F)c(Cl)c4)nc(C(=O)NC)c32)C1=O` (10 µM): 97.5% (inactive); for `COc1ccc(C2CNC(=O)NC2)cc1O[C@H]1C[C@@H]2CC[C@H]1C2` [atizoram] (10 µM): 93.5% (inactive).
On the same count and under the same terms, the same measure for `NC(=O)c1ncn([C@@H]2O[C@H](CO)[C@@H](O)[C@H]2O)n1` [ribavirin] (10 µM): 97.5% (inactive); for `Cc1cc(Nc2nc(N[C@@H](C)c3ncc(F)cn3)ncc2Cl)[nH]n1` (10 µM): 108% (inactive).
Same read-out and setting: the same measure for `COc1ccccc1N1CCN(CCCNc2cc(=O)n(C)c(=O)n2C)CC1` [urapidil] (10 µM): 101% (inactive); for `O=P1(N(CCCl)CCCl)NCCCO1` (stereo not given) [cyclophosphamide] (10 µM): 97.5% (inactive); for `CC1(C)CCC(C)(C)c2cc(C3(c4ccc5cc(C(=O)O)ccc5c4)SCCS3)ccc21` (10 µM): 98% (inactive).
Regarding `CS(=O)(=O)N(Cc1ccco1)C[C@@H](O)Cn1c2ccccc2c2ccccc21` (10 µM), the SARS-CoV-2 infection rate was 91% (inactive).
Still for that read-out and setting: the value for `CCc1cccc(CC)c1NC(=O)c1nn(C)c2c1CCc1cnc(Nc3ccc(C(=O)NC4CCN(C)CC4)cc3OC(F)(F)F)nc1-2` (10 µM) was 111% (inactive); that for `COCCOC(=O)C1=C(C)NC(C)=C(C(=O)OC/C=C/c2ccccc2)C1c1cccc([N+](=O)[O-])c1` (stereo not given) [cilnidipine] (10 µM) was 95% (inactive).
The same measure, in the same setting: the same measure for `CC(C)(C=O)Cc1cc(C(C)(C)C)c(O)c(C(C)(C)C)c1` (10 µM): 94% (inactive); for `Oc1ccc2ccccc2c1Cc1c(O)ccc2ccccc12` (10 µM): 104% (inactive); for `COc1cc(C2Oc3cc([C@H]4Oc5cc(O)cc(O)c5C(=O)[C@@H]4O)ccc3OC2CO)ccc1O` (stereo not given in full) [silibinin] (10 µM): 104% (inactive).
On the same count and under the same terms, the same measure for `CCCOc1ccc(Br)cc1-c1cc(-c2ccc(Cl)cc2)[nH]c1-c1ccncc1` (10 µM): 100% (inactive); for `COC(=O)[C@@H](N)CS` [mecysteine] (10 µM): 112% (inactive); for `c1cncc(CN2CCC(n3ncc4c(N5CCOCC5)nc(-c5ccc6[nH]ccc6c5)nc43)CC2)c1` (0.833333 µM): 69% (inactive).
For `CCCN1CCN(c2ccc(C(=O)NC3(C(=O)NCC#N)CCCCC3)cc2)CC1` [balicatib] (10 µM), the SARS-CoV-2 infection rate was 46% (active).
Take `CC(=O)N[C@@H](CCC(N)=O)C(=O)O` [aceglutamide] (10 µM): the SARS-CoV-2 infection rate was 105% (inactive).
For `Nc1ncnc2c1ncn2[C@@H]1O[C@H](CO)[C@@H](O)[C@H]1O` [adenosine] (10 µM), the SARS-CoV-2 infection rate is 109% (inactive).
Same read-out and setting: the same measure for `Cc1ccc(NC(=O)c2ccc(CN3CCN(C)CC3)cc2)cc1Nc1nc(-c2cccnc2)cs1` [masitinib] (10 µM): 43% (active).
Still for that read-out and setting: the value for `Cc1ccccc1C(C(=O)NC1CCCCC1)N(C(=O)Cn1ccnc1C)c1cccc(F)c1` (stereo not given) (10 µM) was 108% (inactive).
Still for that read-out and setting: the same measure for `N#Cc1ccc(-c2ccc(S(=O)(=O)Nc3cccc(N)n3)cc2)cc1` (10 µM): 120% (inactive); for `C=CCN1CCCC1CNC(=O)c1cc2nn[nH]c2cc1OC` (stereo not given) [alizapride] (10 µM): 121% (inactive); for `CCC1(C2=NCCN2)Cc2ccccc2O1` (stereo not given) [efaroxan] (10 µM): 95% (inactive).
For the molecule `C[C@@H](O)[C@H]1C(=O)N2C(C(=O)O)=C(S[C@@H]3CN[C@H](C(=O)N(C)C)C3)[C@H](C)[C@H]12` [meropenem] (10 µM), the SARS-CoV-2 infection rate is 104% (inactive).
Consider `Cn1c(=O)n(-c2ccc(C(C)(C)C#N)cc2)c2c3cc(-c4cnc5ccccc5c4)ccc3ncc21` (10 µM), for which the SARS-CoV-2 infection rate was 98% (inactive).
The same measure, in the same setting: the same measure for `CCCOc1ccc2c(c1)CC[C@@H]1[C@@H]2CC[C@]2(C)[C@@H](OC)CC[C@@H]12` [promestriene] (10 µM): 99.5% (inactive); for `O=C1c2ccccc2C(=O)C1c1ccccc1` [phenindione] (10 µM): 106% (inactive); for `Nc1nc(CC(=O)Nc2ccc(CCNC[C@H](O)c3ccccc3)cc2)cs1` [mirabegron] (10 µM): 102% (inactive).
Same read-out and setting: the value for `CC1(C)O[C@@H]2C[C@H]3[C@@H]4CCC5=CC(=O)C=C[C@]5(C)[C@@]4(F)[C@@H](O)C[C@]3(C)[C@]2(C(=O)CO)O1` (10 µM) was 109% (inactive).
